Experimental findings from PubChem BioAssay are described below.

Assay [1] has as its target Albumin (Bos taurus) (UniProt P02769). As to the kind of experiment: bovine serum albumin binders on microarray, profiling panel, artefact control for SMM control protein annotation, biochemical, small-molecule microarray, Alexa647 label, 635/667 nm fluorescence (AID 1118).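 Also: score merges 667 nm emission intensity and signal-to-noise per printed compound spot.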 The following applies: BSA-A647 binding, fluorescence 635 nm, higher = more signal.
Assay [2] can be described thus: small-molecule microarray binders of probe aXIP, primary screen, biochemical, NeuroSMM set, 635/667 nm fluorescence (AID 1119).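 Also: probe is the protein aXip251-270 applied at 1 µg/mL to compound-printed slides; binding of probe to printed compounds measured as 667 nm fluorescence plus signal to noise.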 As to conditions: higher = more signal, called active from +8 up or from −8 down.
Assay [3] can be described thus: small-molecule binders of probe aNOTCH3, primary screen, biochemical, small-molecule microarray, 635/667 nm fluorescence (AID 1120).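 Also: probe is a biotin-tagged antibody raised against NOTCH3 rather than NOTCH3 protein; score merges spot fluorescence near 667 nm with spot signal to noise.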 The following applies: higher = more signal.
Assay [4] in a line: small-molecule binders of probe aNOTCH2, primary screen, biochemical, small-molecule microarray, 635/667 nm fluorescence (AID 1121).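 Also: score merges feature fluorescence read at 667 nm with its signal to noise.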 The following applies: higher = more signal.
The target of assay [5] is Carbonic anhydrase 2 (Homo sapiens) (UniProt P00918). As to the kind of experiment: CAII small-molecule binders, profiling panel, biochemical, small-molecule microarray, Alexa647-labelled CAII (AID 1122). As to conditions: CAII-A647 binding fluorescence, higher = more signal.
A short description of assay [6]: COS7 lysate on small-molecule microarray, probe aHis, 635 nm (AID 1123).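 Also: z-score combines 667nm fluorescence intensity with signal-to-noise per printed compound spot.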 As to conditions: COS7 cell lysate, fluorescence, higher = more signal.
Assay [7] in a line: compound binding in COS7 lysate, probe aLAP1, primary screen, cell lysate, small-molecule microarray (AID 1124).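 Also: lysate comes from COS7 cells expressing LAP1 and is applied at 0.3 µg/mL; score merges spot fluorescence near 667 nm with signal-to-noise over triplicate slides.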 As to conditions: probe aLAP1, fluorescence, higher = more signal.
Assay [8] deals with Sam68 (KHDRBS1). Briefly: Sam68 small-molecule binders, primary screen, biochemical, small-molecule microarray, 635 nm fluorescence (AID 1125).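 Also: score merges 667 nm channel intensity with signal to noise over triplicate slides.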 As to conditions: small-molecule microarray binding, higher = more signal.
Assay [9] relates to Chordin-like protein 2 (CHRDL2). Briefly: CHRDL2 small-molecule binders, primary screen, biochemical, small-molecule microarray, 635 nm fluorescence (AID 1126).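 Also: printed compound slides probed with Chrdl2 protein at 4 µg/mL for 1 h at 4 C; score merges 667 nm emission intensity with signal to noise over three replicate slides.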 The following applies: small-molecule microarray binding, fluorescence 635 nm; higher = more signal.
Assay [10] deals with Concanavalin-A (Canavalia ensiformis) (UniProt P02866). As to the kind of experiment: ConA small-molecule binders, primary screen, artefact control for SMM control protein annotation, biochemical, small-molecule microarray, Alexa647 label, 635 nm (AID 1127).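 Also: z combines 667 nm emission intensity with signal-to-noise across three replicate slides.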 As to conditions: ConA-A647 binding fluorescence, higher = more signal.
Assay [11] in a line: anti-His antibody binders, primary screen, artefact control for SMM control protein annotation, biochemical, small-molecule microarray, 635 nm fluorescence (AID 1128).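 Also: score merges feature fluorescence with signal-to-noise for each printed compound spot.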 The following applies: anti-His Alexa647 antibody binding, higher = more signal.
Assay [12] deals with Human papillomavirus type 1a E7 protein (residues 1-88). Briefly: HPV1a E7 small-molecule binders, primary screen, biochemical, small-molecule microarray, residues 1-88, 635 nm (AID 1129). As to conditions: small-molecule microarray binding, fluorescence 635 nm; higher = more signal.
Assay [13] has as its target Focal adhesion kinase 1 (Homo sapiens) (UniProt Q05397). Briefly: small-molecule microarray binders of FAK, primary screen, biochemical, 635/667 nm fluorescence, BSA, DTT (AID 1130).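 Also: composite of spot emission at 667 nm and signal to noise over triplicate slides.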 The following applies: PTK2 binding, 635 nm fluorescence, higher = more signal.
The subject of assay [14] is Fibrinogen (Alexa647-labelled). Briefly: fibrinogen binders on compound microarrays, profiling panel, artefact control for SMM control-protein annotation, biochemical, small-molecule microarray, 635/667 nm fluorescence (AID 1131).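 Also: z-score merges 667 nm fluorescence with per-spot signal-to-noise over triplicate slides.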 As to conditions: fibrinogen-A647 binding fluorescence, higher = more signal.
Assay [15] has as its target Follistatin (Homo sapiens) (UniProt P19883). As to the kind of experiment: follistatin binders on small-molecule microarrays, primary screen, biochemical, small-molecule microarray, 635/667 nm fluorescence (AID 1132). As to conditions: FST binding, 635 nm fluorescence, higher = more signal.
The target in assay [16] is Fibroblast growth factor 2 (Homo sapiens) (UniProt P09038). Briefly: FGF2 binders on small-molecule microarrays, primary screen, biochemical, small-molecule microarray, 635/667 nm fluorescence (AID 1133). The following applies: small-molecule microarray binding, FGF2, fluorescence 635/667; higher = more signal.
The nature of assay [17]: mitochondrial membrane potential change in A549 cells, profiling panel, cell-based, JC-1 fluorescence, basal, 24 h, 100 nL (AID 1138).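 Also: A549 lung adenocarcinoma cells under basal conditions with no added stimulus; test concentration not given here.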 As to conditions: higher = more signal.
The test system of assay [18] is Lefty1. Briefly: Lefty1 binders on small-molecule microarrays, primary screen, biochemical, small-molecule microarray, 635/667 nm fluorescence (AID 1139). As to conditions: small-molecule microarray binding, fluorescence 635/667; higher = more signal.
Assay [19] deals with wheat germ agglutinin (Triticum aestivum), Alexa647-labelled. As to the kind of experiment: wheat germ agglutinin binders on compound microarrays, profiling panel, artefact control for SMM control-protein annotation, biochemical, small-molecule microarray, 635/667 nm fluorescence (AID 1140).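 Also: score merges 667 nm feature emission with signal to noise over triplicate slides.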 As to conditions: WGA-A647 binding, 635 nm fluorescence, higher = more signal.
Assay [20] has as its target Luciferin 4-monooxygenase (Photinus pyralis) (UniProt P08659). As to the kind of experiment: firefly luciferase enzyme inhibitors, primary screen, biochemical, luminescence, purified enzyme, 2006 set (AID 1141).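 Also: cell-free assay with purified firefly luciferase at 100 ng per well in PBS; test concentration not given here.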 As to conditions: SteadyGlo luminescence, 30 min, higher = more signal, called active from +8 up or from −8 down.

Active and inactive are the calls of the source.

Sequence of Focal adhesion kinase 1 (Homo sapiens) (Q05397 whole entry, looked up): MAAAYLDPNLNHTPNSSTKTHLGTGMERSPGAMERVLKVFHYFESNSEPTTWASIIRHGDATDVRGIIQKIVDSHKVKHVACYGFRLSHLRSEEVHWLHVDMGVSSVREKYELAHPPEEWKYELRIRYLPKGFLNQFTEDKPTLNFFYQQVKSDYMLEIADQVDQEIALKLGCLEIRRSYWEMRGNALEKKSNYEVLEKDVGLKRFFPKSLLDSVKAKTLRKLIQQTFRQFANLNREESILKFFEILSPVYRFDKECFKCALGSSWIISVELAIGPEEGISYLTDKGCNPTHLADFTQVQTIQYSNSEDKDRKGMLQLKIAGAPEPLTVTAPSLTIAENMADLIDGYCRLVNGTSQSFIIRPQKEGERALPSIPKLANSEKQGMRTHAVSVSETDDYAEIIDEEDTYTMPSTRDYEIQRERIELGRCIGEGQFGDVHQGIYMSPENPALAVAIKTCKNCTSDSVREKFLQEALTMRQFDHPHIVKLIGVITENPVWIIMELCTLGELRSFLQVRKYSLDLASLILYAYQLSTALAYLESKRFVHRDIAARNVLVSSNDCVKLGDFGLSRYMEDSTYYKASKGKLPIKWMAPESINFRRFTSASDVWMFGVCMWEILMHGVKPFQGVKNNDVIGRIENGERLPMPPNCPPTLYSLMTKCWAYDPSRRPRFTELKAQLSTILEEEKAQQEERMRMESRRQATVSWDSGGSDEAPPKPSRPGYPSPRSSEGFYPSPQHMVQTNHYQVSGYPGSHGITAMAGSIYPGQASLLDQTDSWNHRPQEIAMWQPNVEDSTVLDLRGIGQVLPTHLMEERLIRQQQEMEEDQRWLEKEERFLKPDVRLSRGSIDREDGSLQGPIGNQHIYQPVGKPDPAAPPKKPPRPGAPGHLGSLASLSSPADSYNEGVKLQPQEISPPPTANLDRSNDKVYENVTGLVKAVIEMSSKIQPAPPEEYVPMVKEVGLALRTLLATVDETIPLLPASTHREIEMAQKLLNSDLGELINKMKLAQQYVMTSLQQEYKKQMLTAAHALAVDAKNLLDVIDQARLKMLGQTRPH
Sequence of Luciferin 4-monooxygenase (Photinus pyralis) (P08659 whole entry, looked up): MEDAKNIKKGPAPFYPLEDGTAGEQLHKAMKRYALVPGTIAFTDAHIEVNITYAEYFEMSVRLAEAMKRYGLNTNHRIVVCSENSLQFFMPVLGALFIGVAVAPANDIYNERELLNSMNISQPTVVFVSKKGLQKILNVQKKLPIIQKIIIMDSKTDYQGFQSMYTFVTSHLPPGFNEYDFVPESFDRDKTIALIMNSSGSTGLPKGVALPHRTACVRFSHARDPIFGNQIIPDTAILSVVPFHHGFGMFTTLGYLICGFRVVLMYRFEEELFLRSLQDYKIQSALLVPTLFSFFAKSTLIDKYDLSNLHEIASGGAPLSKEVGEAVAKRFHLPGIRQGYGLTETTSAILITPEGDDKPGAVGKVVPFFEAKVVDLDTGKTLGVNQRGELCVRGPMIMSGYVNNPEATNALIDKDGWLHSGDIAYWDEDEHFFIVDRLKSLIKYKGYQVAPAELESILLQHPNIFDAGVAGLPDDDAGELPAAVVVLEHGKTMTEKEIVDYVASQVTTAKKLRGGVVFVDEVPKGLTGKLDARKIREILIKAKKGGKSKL
Sequence of Follistatin (Homo sapiens) (P19883 whole entry, looked up): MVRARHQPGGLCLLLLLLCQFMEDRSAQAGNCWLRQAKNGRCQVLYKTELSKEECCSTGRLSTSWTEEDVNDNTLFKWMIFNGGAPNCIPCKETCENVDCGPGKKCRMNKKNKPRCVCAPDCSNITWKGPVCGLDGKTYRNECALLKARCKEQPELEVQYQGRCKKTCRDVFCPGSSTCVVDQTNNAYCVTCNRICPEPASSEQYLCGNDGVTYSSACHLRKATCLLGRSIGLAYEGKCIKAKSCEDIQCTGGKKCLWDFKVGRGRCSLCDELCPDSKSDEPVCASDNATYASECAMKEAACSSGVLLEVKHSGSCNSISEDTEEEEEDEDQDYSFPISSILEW
Sequence of Fibroblast growth factor 2 (Homo sapiens) (P09038 whole entry, looked up): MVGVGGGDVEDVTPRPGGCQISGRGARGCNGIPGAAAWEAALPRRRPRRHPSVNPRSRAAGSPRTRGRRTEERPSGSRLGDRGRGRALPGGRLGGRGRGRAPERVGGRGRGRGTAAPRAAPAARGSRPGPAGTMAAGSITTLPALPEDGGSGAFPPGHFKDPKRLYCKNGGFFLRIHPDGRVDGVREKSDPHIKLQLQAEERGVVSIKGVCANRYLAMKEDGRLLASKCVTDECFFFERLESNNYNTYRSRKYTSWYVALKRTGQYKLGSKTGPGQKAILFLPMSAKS
Sequence of Concanavalin-A (Canavalia ensiformis) (P02866 whole entry, looked up): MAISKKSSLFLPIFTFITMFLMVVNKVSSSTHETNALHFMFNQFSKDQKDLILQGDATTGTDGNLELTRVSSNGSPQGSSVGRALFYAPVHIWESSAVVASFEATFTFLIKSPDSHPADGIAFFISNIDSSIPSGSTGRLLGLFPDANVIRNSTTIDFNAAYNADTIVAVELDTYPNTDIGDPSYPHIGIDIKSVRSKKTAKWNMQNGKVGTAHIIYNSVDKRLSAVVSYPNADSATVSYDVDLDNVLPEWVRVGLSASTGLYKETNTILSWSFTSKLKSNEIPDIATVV
Sequence of Albumin (Bos taurus) (P02769 whole entry, looked up): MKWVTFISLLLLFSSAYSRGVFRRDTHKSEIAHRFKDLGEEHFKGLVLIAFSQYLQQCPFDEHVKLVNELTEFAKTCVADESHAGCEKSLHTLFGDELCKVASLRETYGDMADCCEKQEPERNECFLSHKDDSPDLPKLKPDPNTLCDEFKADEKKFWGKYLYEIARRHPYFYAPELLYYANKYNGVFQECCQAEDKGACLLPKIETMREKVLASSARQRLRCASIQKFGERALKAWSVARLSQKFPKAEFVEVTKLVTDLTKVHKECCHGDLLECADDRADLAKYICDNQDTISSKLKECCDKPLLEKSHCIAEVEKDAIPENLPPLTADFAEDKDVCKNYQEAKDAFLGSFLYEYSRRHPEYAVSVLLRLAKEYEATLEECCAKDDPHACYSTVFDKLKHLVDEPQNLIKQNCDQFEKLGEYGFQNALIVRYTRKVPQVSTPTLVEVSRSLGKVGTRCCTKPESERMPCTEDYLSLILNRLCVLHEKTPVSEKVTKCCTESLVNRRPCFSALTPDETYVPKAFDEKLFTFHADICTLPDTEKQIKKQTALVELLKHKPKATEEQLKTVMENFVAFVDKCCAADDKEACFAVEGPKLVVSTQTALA

With `O=C1C[C@]2(c3ccc([N+](=O)[O-])cc3)C(=O)N(C3CC3)c3cc(CO)ccc3[C@H]2N1CC12CC3CC(CC(C3)C1)C2`, the composite z-score in assay [1] is 0.393; in assay [3], -0.213; in assay [4] it was -0.0357; in assay [5] it was 0.76; in assay [6], 0.422; in assay [7], 0.401. Besides, the composite z-score in assay [8] is -0.183; in assay [9], -0.201; in assay [10] it was 0.176; in assay [11], -0.496; in assay [12], -0.336; in [13] it was -0.421. Further, the composite z-score was -0.168 in [14]; -0.579 in assay [15]; -0.364 in assay [16]; -1.5 in [18]; -0.456 in [19]. In assay [2], the composite Z-score was -0.571 (inactive). For the same compound, the z-score is -1.17 in [17] and -0.124 (inactive) in assay [20].
In the case of `[N-]=[N+]=Nc1ccccc1[C@H]1OC(c2ccc(OCCCO)cc2)=N[C@@]1(Cc1ccccc1)C(=O)NCCN1CCOCC1`, the composite z-score in [1] is 0.887; in assay [3], 0.457; in [4], 0.117; in [5], 0.529; in assay [6], 2.87; in assay [7], 0.634. Moreover, the composite z-score is 1.3 in [8]; 0.0045 in assay [9]; 1.16 in assay [10]; 1.65 in assay [11]; 1.23 in assay [12]; 0.309 in assay [13]. Besides, the composite z-score worked out at 0.996 in [14]; 1.21 in assay [15]; 0.989 in assay [16]; 0.624 in assay [18]; 1.2 in assay [19]. Besides, the composite Z-score in assay [2] was 1.16 (inactive). Moreover, the z-score in assay [17] was 2.49; in [20] it was -4.32 (inactive).
For `CC(C)N1C(=O)c2ccccc2[C@@H](C(=O)NCCN2CCOCC2)[C@@H]1c1ccc(CO)cc1`, the composite z-score in assay [1] was 0.466; in assay [3] it was -0.313; in assay [4], -0.155; in assay [5], 0.786; in assay [6], -0.735; in assay [7], -0.523. Moreover, the composite z-score is -1.21 in assay [8]; -1.51 in assay [9]; -0.538 in assay [10]; 1.3 in [11]; -0.736 in [12]; -0.378 in assay [13]. The composite z-score in [14] was -1.99; in assay [15], -0.0463; in assay [16], -1.57; in assay [18], -0.786; in assay [19] it was -1.23. For the same compound, the composite Z-score in [2] is 1.62 (inactive). For the same compound, the z-score in [17] was 0.156; in assay [20] it was 0.128 (inactive).
Take `COCCOC(=O)N1C(=O)[C@@]2(c3cc(C#CCC(C(=O)OC)C(=O)OC)ccc31)[C@H](c1ccc(OCCO)cc1)N1[C@H](c3ccccc3)[C@H](c3ccccc3)OC(=O)[C@H]1[C@@H]2C(=O)N1CCc2cc(OC)c(OC)cc2C1`: the composite z-score in assay [1] is 0.688; in [3], 0.0351; in assay [4] it was -0.106; in [5], 0.256; in assay [6] it was 1.48; in [7], -0.0051. Also, the composite z-score is 1.06 in [8]; 0.378 in [9]; 1.11 in assay [10]; 1.75 in assay [11]; 1.22 in assay [12]; 0.919 in assay [13]. In addition, the composite z-score in assay [14] is 0.889; in [15], 1.37; in assay [16], 1.5; in [18], 1.4; in assay [19] it was 1.08. For the same compound, the composite Z-score in [2] was -0.388 (inactive). Further, the results for the z-score in [17] and in assay [20] were -0.942 and -0.411 (inactive), respectively.
As for `COC(=O)[C@@]1(Cc2ccc(F)cc2)[C@H]2c3cc(C(=O)N(C)C)n(Cc4ccc(OC(F)(F)F)cc4)c3C[C@H]2CN1C(=O)c1ccccc1`, the composite z-score was 0.239 in assay [1]; 0.11 in assay [3]; -0.078 in assay [4]; 0.0217 in assay [5]; 0.398 in assay [6]; 0.0642 in assay [7]. The composite z-score in assay [8] is -0.0367; in assay [9], -0.0356; in assay [10] it was 0.296; in assay [11], 0.348; in assay [12], 0.626; in assay [13], 0.0291. Also, the composite z-score in [14] was 0.572; in assay [15], 0.216; in assay [16], 0.016; in assay [18] it was -0.182; in assay [19], 0.341. In assay [2], the composite Z-score was -0.249 (inactive). In addition, the z-score in [17] was 0.561; in assay [20], 1.6 (inactive).
As for `Cc1ccc(S[C@]2(C(=O)O)CC(=O)N(C3CCCCC3)[C@@H]2c2ccc(CO)cc2I)cc1`, the composite z-score is 0.905 in assay [1]; 0.175 in assay [3]; -0.013 in assay [4]; 0.331 in assay [5]; 2.84 in assay [6]; 1.01 in assay [7]. Also, the composite z-score was 1.29 in [8]; -0.565 in [9]; 1.02 in assay [10]; 0.96 in assay [11]; 1.22 in assay [12]; -0.155 in [13]. The composite z-score in assay [14] is 0.745; in [15], 1.19; in [16], 0.101; in assay [18], -0.163; in assay [19], 0.89. Moreover, in assay [2], the composite Z-score was 0.258 (inactive). Also, the z-score in [17] is -0.996; in assay [20], 0.453 (inactive).
